Rows were chosen to be rich in hits. Some 2.9% of all compounds tested hit in one or more screens of this group.
PGE2 EP2 inh: human EP2 receptor antagonists, primary screen, TR-FRET cAMP, C6 glioma cells. AID 1422, 2008. Prostaglandin E2 receptor EP2 subtype (Homo sapiens), P43116. 260,000 tested, 0.52% active. inhibition, % at 25 µM. C6 glioma cells expressing human EP2; cells stimulated with saturating PGE2;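 active means percent inhibition above 40 after rounding to a whole number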;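 further: rat C6 glioma host cells with rolipram phosphodiesterase inhibitor present; the protocol text gives 20 µM as final concentration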
Target sequence (P43116 whole entry, looked up): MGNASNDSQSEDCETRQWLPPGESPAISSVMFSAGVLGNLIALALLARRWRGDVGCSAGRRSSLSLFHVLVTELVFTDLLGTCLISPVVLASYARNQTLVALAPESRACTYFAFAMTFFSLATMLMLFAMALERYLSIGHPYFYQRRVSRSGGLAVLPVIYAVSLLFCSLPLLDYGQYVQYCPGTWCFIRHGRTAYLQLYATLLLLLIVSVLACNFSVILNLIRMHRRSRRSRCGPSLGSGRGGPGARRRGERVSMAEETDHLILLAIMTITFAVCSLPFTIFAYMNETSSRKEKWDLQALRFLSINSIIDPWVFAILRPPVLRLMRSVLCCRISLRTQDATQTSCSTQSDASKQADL
EP2 modulator: EP2 receptor modulators, cAMP readout, primary screen, cell-based, HTRF cAMP, PGE2 stimulation; Prostaglandin E2 receptor EP2 subtype (Homo sapiens), P43116; EP2-expressing cells, cAMP HTRF FRET, PGE2 co-stimulation; induction, % at 25 µM; 260,000 tested, 0.83% active; AID 940, 2007;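 active means compounds whose cAMP rise, as percent of the full-agonist control response, exceeds 60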;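 further: rat C6 glioma line stably carrying human EP2 under a CMV promoter; the protocol text gives 20 µM as final concentration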
RAM network inh: inhibitors of the yeast RAM network, primary screen, dse1pr::URA3 reporter, 5-FOA selection | S. cerevisiae dse1pr::URA3 reporter, 5-FOA growth OD615, 2 d; analog-sensitive cbk1-as2 kinase mutant strain | inhibition, % at 50 µM | 190,000 tested, 1.8% active | AID 868, 2007;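 active means inhibition above a set limit, 3 SD over mean compound inhibition, cut at about 8.4% in these data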;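 further: inhibition rescues growth on 5-FOA so higher OD means more RAM inhibition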
SKN-1 block: suppressors of acrylamide-induced Pgst-4::GFP reporter in worms, primary screen, SKN-1 inhibitor project, whole organism, uHTS, GFP/RFP fluorescence ratio, strain VP596. inhibition, % at 21.8 µM. C. elegans VP596 Pgst-4::GFP/RFP ratio, 24 h. 360,000 tested, 0.49% active;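 active means interference check ratio from 0.5 to 1.5 plus GFP to RFP signal ratio inhibition reaching or exceeding a fixed threshold, cut at about 30% in these data, passing the limit was not always enough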
PG9 binder: binders of HIV-1 gp120 antibody PG9, primary screen, biochemical, TR-FRET; 360,000 tested, 0.43% active; inhibition, % at 6.7 µM; TR-FRET gp120-PG9 antibody binding; AID 624416, 2012; HIV-1 gp120 / PG9 antibody interaction; in the data active means inhibition above about 8.5%
NR1D1 modulator: modulators of Rev-erb alpha DNA binding, primary screen, biochemical, FITC-DNA, fluorescence polarization, uHTS; Nuclear receptor subfamily 1 group D member 1 (Homo sapiens), P20393; Rev-erbα–FITC-DNA binding, 90 min; activity, % at 10 µM; 370,000 tested, 0.79% active;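 active means activity above about 14%, limit read from the data; passing the limit was not always enough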
EP2 confirm: cAMP induction in EP2, EP4, beta2-AR and parental cells, confirmation, counter-screen for EP2 modulator project, cell-based, five parallel assays, C6 glioma, HEK293; cAMP HTRF induction; plus low (about EC15) PGE2 agonist; 1,300 tested, 47% active; AID 1080, 2008; calls only at 20 µM (by protocol); shares compounds with EP2 modulator;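 active means cAMP induction above 50% in the main assay while under 30% in all four parallel counter assays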;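 further: rat C6 glioma cells stably expressing human EP2 receptor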
Of the large screens only hits and unclear results are named; the others gave an inactive call (follow-up assays come after a bar, where shown).

CCC(CN1CCOCC1)NC(=O)Cc1c(C)nc(-c2ccccc2)nc1OC (stereo not drawn)	none (no result: RAM network inh, SKN-1 block, PG9 binder, NR1D1 modulator)
CCCCn1c(=O)c2ccccc2c2ccccc2c1=O	EP2 modulator 82 | EP2 confirm active
[N-]=[N+]=CC(=O)C(O)(c1ccccc1)C(Cl)c1ccccc1 (stereo not drawn)	none (no result: PGE2 EP2 inh, EP2 modulator, RAM network inh)
COc1ccc(-c2nc3cnccn3c2NC2CCCCC2)cc1OC	none (no result: PGE2 EP2 inh, RAM network inh, SKN-1 block, PG9 binder, NR1D1 modulator)
COc1cccc(N=c2oc3c(C)ncc(CO)c3cc2C(=O)Nc2ccccc2OC)c1	EP2 modulator 68 (no result: PGE2 EP2 inh, SKN-1 block, PG9 binder, NR1D1 modulator) | EP2 confirm inactive
CCc1ccc2nc(SCC(=O)Nc3ccccc3F)c(C#N)cc2c1	none (no result: RAM network inh, SKN-1 block, PG9 binder, NR1D1 modulator)
CCOC(=O)c1c(C=O)c(C)n(Cc2ccccc2Cl)c1C	EP2 modulator 72 | EP2 confirm inactive
CC(=O)c1csc(NC(=O)Cn2nc(C(F)(F)F)c3c2CCCC3)n1	none (no result: RAM network inh, SKN-1 block, PG9 binder, NR1D1 modulator)
Cn1c(/C=C/N(Cc2ccccc2)c2ccccc2)c([N+](=O)[O-])c(=O)n(C)c1=O	EP2 modulator 68 | EP2 confirm active
Cc1ccc(C2CC2c2n[nH]c(=S)n2-c2cccc(C)c2)cc1 (stereo not drawn)	none
O=c1cc(N2CCCCC2)c(-c2ccccc2)nn1Cc1ccccc1	EP2 modulator 82 | EP2 confirm active
CCN(CC)c1ccc(/C=C(\C#N)c2ccccn2)cc1	none (no result: PG9 binder, NR1D1 modulator)
COC(=O)c1c(NC(=O)CSc2nnc(-c3ccco3)n2Cc2ccccc2)sc(C)c1C	none | EP2 confirm inactive
CCOCC(=O)Nc1cc(C(F)(F)F)ccc1Oc1cccc(Br)c1	EP2 modulator 65 | EP2 confirm active
C/C(=N\OC(=O)c1ccc(F)cc1)c1sc(-c2ccccc2)nc1C	none
CN1C(=O)SC(CC(=O)Nc2nc3c(s2)CCc2c-3cnn2C)C1=O (stereo not drawn)	none (no result: RAM network inh, SKN-1 block, PG9 binder, NR1D1 modulator)
CCN(c1cccc(C)c1)S(=O)(=O)c1ccc2c3c(cccc13)C(=O)N2	EP2 modulator 79, RAM network inh 8.5 | EP2 confirm active
O=C(CSc1ncccc1-c1nc2ccccc2[nH]1)Nc1ccccc1C(F)(F)F	none (no result: RAM network inh, SKN-1 block, PG9 binder, NR1D1 modulator)
Cc1ccc(C(=O)N2N=C(c3ccccc3)CC2(O)C(F)(F)F)o1 (stereo not drawn)	EP2 modulator 70 | EP2 confirm inactive
COc1ccc2cc(C)c3nnc(SCC(=O)Nc4nnc(C)s4)n3c2c1	none (no result: RAM network inh, SKN-1 block, PG9 binder, NR1D1 modulator)
C=CCN(CC=C)S(=O)(=O)c1ccc(NC(=S)NC(=O)c2ccco2)cc1	none
c1cncc(-c2nc(N3CCOCC3)c3c4c(sc3n2)CCC4)c1	none | EP2 confirm inactive
COCCn1c(SCC(=O)NCCc2ccccc2)nnc1-c1ccco1	EP2 modulator 67 | EP2 confirm inactive
CCOC(=O)c1sc(NC(=O)CN2C(=O)c3cccc4cccc(c34)C2=O)nc1C	EP2 modulator 66 | EP2 confirm inactive
COC(=O)c1c(C)nc2ccccc2c1-c1ccccc1	EP2 modulator 89 | EP2 confirm inactive
CCc1cc2cc3c(cc2nc1SCC(=O)OC(C)C)OCO3	EP2 modulator 81 | EP2 confirm active
O=C(/C=C/Nc1ccccc1Oc1ccccc1)c1ccco1	EP2 modulator 65 | EP2 confirm inactive
CCOc1ccc(Cl)cc1S(=O)(=O)n1cnc2cc(C)c(C)cc21	EP2 modulator 70 | EP2 confirm active
NC(=O)Cn1nnc(-c2ccccc2NC(=O)C2CC2)n1	none (no result: RAM network inh, SKN-1 block, PG9 binder, NR1D1 modulator)
COc1ccc(Cn2nnnc2CN(Cc2ccco2)Cc2cc3cc(C)cc(C)c3[nH]c2=O)cc1	none (no result: RAM network inh, SKN-1 block, PG9 binder, NR1D1 modulator)
Cc1cccnc1Nc1nc(-c2ccc(O)cc2)cs1	none
COc1ccc(N/N=C(\C#N)C(N)=O)cc1	none
O=C(OCc1ccccc1)/C(=C/c1cccc2ccccc12)NC(=O)c1ccccc1	none
CCOC(=O)CN(C(=O)CSc1nnc(Cc2ccccc2)n1-c1ccc(C)cc1)c1ccccc1	none | EP2 confirm inactive
COc1ccc2[nH]c(=O)c(CN(CCCN(C)C)C(=O)Nc3ccccc3Cl)cc2c1	none (no result: RAM network inh, SKN-1 block, PG9 binder, NR1D1 modulator)
CC1CCC(C(C)C)C(OC(=O)COC(=O)c2ccc(=O)[nH]c2)C1 (stereo not drawn)	EP2 modulator 66 | EP2 confirm inactive
O=C(/C=C/c1ccccn1)c1cc(Cl)cc(Cl)c1O	none (no result: RAM network inh)
COCCNC(=O)/C(C#N)=C/c1ccc(-c2ccc(S(=O)(=O)N3CCOCC3)cc2)o1	none
Cc1ccc(CN(CCCn2ccnc2)Cc2ccc(C)s2)o1	none (no result: RAM network inh, SKN-1 block, PG9 binder, NR1D1 modulator)
O=C(c1ccco1)N1N=C(c2ccc(Br)cc2)CC1(O)C(F)(F)F (stereo not drawn)	EP2 modulator 86 | EP2 confirm active
CCOC(=O)c1c(C=O)c(C)n(Cc2ccc(C)cc2)c1C	EP2 modulator 86 | EP2 confirm inactive
O=c1c2ccccc2c(-c2ccccc2)nn1Cc1c(Cl)cccc1Cl	EP2 modulator 85 | EP2 confirm active
COC(=O)C[C@H]1C2(C)C[C@]34OC5(C)O[C@]6(C7C(C(C)=O)C(=O)OC(c8ccoc8)[C@]7(C)CC[C@]6(O5)C13C)C(O)[C@]4(O)[C@H]2O (stereo partly drawn)	none (no result: RAM network inh, SKN-1 block, PG9 binder, NR1D1 modulator)
CCCC(=O)Nc1sc2c(c1C(=O)OCC)CC(C)(C)OC2	none
COc1cccc(C2=NN(C(=O)c3cccs3)C(O)(C(F)(F)F)C2)c1 (stereo not drawn)	EP2 modulator 86 | EP2 confirm active
C=C(C)COc1ccc2c(c1)CC[C@@H]1[C@H]3C/C(=N/O)C(=O)[C@]3(C)CC[C@@H]21	EP2 modulator 63 (no result: RAM network inh, SKN-1 block, PG9 binder, NR1D1 modulator) | EP2 confirm inactive
Cc1cc(C(=O)COc2ccccc2C(N)=O)c(C)n1C	none
OC(Cc1ccccc1)(Cc1ccccc1)c1ccccc1	none (no result: RAM network inh, SKN-1 block, PG9 binder, NR1D1 modulator) | EP2 confirm inactive
COC(=O)c1nn(-c2ccccc2)nc1-c1nn(-c2ccccc2)nc1C(=O)OC	none
Cc1ccccc1Cn1c2ccccc2c2cn[nH]c(=O)c21	EP2 modulator 62 | EP2 confirm active
Nc1ccccc1CCCC(=O)O	EP2 modulator 107 (no result: RAM network inh, SKN-1 block, PG9 binder, NR1D1 modulator) | EP2 confirm inactive
CCOC(=O)c1c(C)nc2ccccc2c1-c1ccccc1	EP2 modulator 85 | EP2 confirm active
CCCSC1=N/C(=C\c2ccc([N+](=O)[O-])o2)C(=O)S1	none
COc1ccc(CCNC(=O)COc2ccc3c(C)cc(=O)oc3c2)cc1OC	none (no result: RAM network inh)
COc1cccc(C(=O)Nc2cccc(OCC(=O)O)c2)c1	EP2 modulator 93 (no result: PG9 binder, NR1D1 modulator) | EP2 confirm active
